About 79,000 compounds went through this panel and 15% of them were active in at least one assay; those are over-represented in the sample as a whole. Unmarked numbers belong to inactive results. No stated cut-off is given here; in the data, active means growth inhibition above about 70%; inactive means the rest.

The nature of the test: NCI Yeast Anticancer Drug Screen. Data for the sgs1 mgt1 strain (AID 161).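 Further: 0% = growth of cultures given vehicle only.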 The conditions noted are these: S. cerevisiae sgs1 mgt1 strain, at 50.0 µM, active compounds read high. The method in brief: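 This yeast growth screen uses a strain with defined DNA-repair lesions; compound-treated growth is compared with vehicle-treated growth.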
For `Cc1ccc(C(CCCl)OC(C)C)cc1` (centres undefined), the growth inhibition is 22%.

With `NC(=O)/C(=C\c1ccc(OCc2ccccc2)c(OCc2ccccc2)c1)NC(=O)c1ccccc1`, the growth inhibition is 44%. Next, `CC(=O)Oc1ncnc2c1cnn2C`: -15.6%; `Nc1ccn(CCOC(=O)c2ccccc2)c(=O)n1`: -14.7%; `Cc1cccc(C)c1NC(=O)Nc1cccc(O)c1`: 13.5%. The figure for `Nc1ccc(Cc2ccc(N)c(Br)c2)cc1Br` is 25.1%. Next, `CC(C)(C)c1nc2c(o1)C(=Nc1ccc(F)cc1)c1ccccc1C2=O`: 14.7%; `O=C(CCC(=O)Nc1cccc([N+](=O)[O-])c1)CC(=O)c1ccc(Cl)cc1`: -7.9%; `O=C(Nc1ccccc1)Oc1ccc(C2CCCCC2)cc1`: 8.2%. As for `c1ccc([P+](CCNCCNCC[P+](c2ccccc2)(c2ccccc2)c2ccccc2)(c2ccccc2)c2ccccc2)cc1`, the growth inhibition was -13.8%.

As for `CC(=O)Nc1cc2c(cc1C=O)OCO2`, the growth inhibition is -0.6%.

For the compound `COc1ccccc1NC(=O)CC(=O)NN`, the growth inhibition is -3.9%.

Consider `c1ccc2c(c1)Nc1nc3ccccc3nc1N2`, for which the growth inhibition was -33.8%. Next, `Cc1ccnc2[nH]c(-c3cccc(Cl)c3)cc(=O)c12`: -41%; `COc1ccccc1CO`: 3.85%.

Regarding `Clc1nc(-c2ccccc2)nc2ccccc12`, the growth inhibition is -18.2%.

Consider `CCOC(=S)SCCSC`, for which the growth inhibition was -1.45%. The figure for `COc1cc(C(CC#N)CC#N)cc(OC)c1OC` is 25.8%; for `CN(C)C=Nc1ccn(C2CC(F)C(CO)O2)c(=O)n1` (centres undefined) it is -22.4%.
